Results published in PubChem BioAssay AID1159580 (chemical genetic matrix, 2015).
Out of some 5,500 compounds screened, about 2,000 (36%) were called active. Roughly 18% stayed inconclusive and do not appear here. Rule as the data show it: active = normalized growth mostly below about 0.91 (no sharp cut-off); inconclusive = no clear call, values can overlap the other calls; inactive = mostly above about 0.92. This is one part of the list.

Test: chemical genetic growth profiling, strain panel (AID 1159580);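 also: tested at 20 µM; growth read once vehicle control cultures reached saturation at 30 °C; 1 = growth at the plate median or of vehicle wells; lower values mean less growth of the strain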
Settings: S. cerevisiae deletion strains, growth OD
[1] = locus YHR030C, strain SLT2, hits give low values
[2] = locus YHR079C, strain IRE1, hits give low values
[3] = locus YJL095W, strain BCK1, hits give low values
[4] = locus YJR066W, strain TOR1, hits give low values
[5] = locus YLR113W, strain HOG1, hits give low values
[6] = locus YNL183C, strain NPR1, hits give low values
[7] = locus YOR231W, strain MKK1, hits give low values
[8] = locus YPL256C, strain CLN2, hits give low values

Measured: normalized growth

OC1(C(F)(F)F)CC(C23CC4CC(CC(C4)C2)C3)=NN1 (centres undefined)
active: locus YAR019C, strain CDC15, hits give low values 0.867 | locus YBR136W, strain MEC1, hits give low values 0.889 | locus YBR160W, strain CDC28, hits give low values 0.891 | locus YDL028C, strain MPS1, hits give low values 0.847 | locus YDL101C, strain DUN1, hits give low values 0.897 | locus YDL108W, strain KIN28, hits give low values 0.892 | locus YDL132W, strain cdc53, hits give low values 0.872 | locus YDL214C, strain PRR2, hits give low values 0.642 | locus YDR052C, strain DBF4, hits give low values 0.882 | locus YDR226W, strain ADK1, hits give low values 0.859 | locus YDR477W, strain SNF1, hits give low values 0.505 | locus YER123W, strain YCK3, hits give low values 0.435 | locus YER133W, strain GLC7, hits give low values 0.57 | locus YFL009W, strain cdc4, hits give low values 0.851 | locus YFL029C, strain CAK1, hits give low values 0.876 | locus YFR019W, strain FAB1, hits give low values 0.527 | locus YFR028C, strain CDC14, hits give low values 0.86 | locus YGR040W, strain KSS1, hits give low values 0.497 | [1] 0.183 | locus YHR205W, strain SCH9, hits give low values 0.531 | locus YIL147C, strain SLN1, hits give low values 0.889 | [3] 0.163 | locus YJL157C, strain FAR1, hits give low values 0.655 | locus YJR016C, strain ILV3, hits give low values 0.891 | [4] 0.411 | locus YKL067W, strain YNK1, hits give low values 0.634 | locus YKL101W, strain HSL1, hits give low values 0.716 | locus YKL193C, strain SDS22, hits give low values 0.888 | locus YKL203C, strain TOR2, hits give low values 0.555 | [5] 0.578 | locus YLR133W, strain CKI1, hits give low values 0.655 | locus YLR403W, strain SFP1, hits give low values 0.469 | locus YML070W, strain DAK1, hits give low values 0.643 | locus YMR001C, strain CDC5, hits give low values 0.881 | locus YMR205C, strain PFK2 (second series), hits give low values 0.735 | locus YMR277W, strain FCP1, hits give low values 0.863 | locus YNL006W, strain LST8, hits give low values 0.892 | locus YNL020C, strain ARK1, hits give low values 0.659 | locus YNL161W, strain CBK1, hits give low values 0.898 | locus YNL207W, strain RIO2, hits give low values 0.867 | locus YNL222W, strain SSU72, hits give low values 0.876 | locus YNL307C, strain MCK1 (second series), hits give low values 0.565 | locus YOR061W, strain CKA2, hits give low values 0.17 | locus YOR119C, strain RIO1, hits give low values 0.521 | locus YOR329C, strain SCD5, hits give low values 0.901 | locus YPL031C, strain PHO85, hits give low values 0.471 | locus YPL153C, strain RAD53, hits give low values 0.517 | locus YPL204W, strain HRR25, hits give low values 0.477 | locus YPL209C, strain IPL1, hits give low values 0.89 | [8] 0.64 | locus YPR025C, strain CCL1, hits give low values 0.893 | strain TSCII, hits give low values 0.858
inactive: locus YBL105C, strain PKC1, hits give low values 0.905 | locus YBR135W, strain CKS1, hits give low values 0.898 | locus YDL017W, strain CDC7, hits give low values 0.913 | locus YDR054C, strain cdc34, hits give low values 0.88 | locus YFR003C, strain YPI1, hits give low values 0.905 | locus YGR052W, strain FMP48, hits give low values 0.62 | locus YGR092W, strain DBF2, hits give low values 0.487 | [2] 0.645 | locus YHR082C, strain KSP1, hits give low values 0.688 | locus YJL128C, strain PBS2, hits give low values 0.946 | locus YJR066W, strain TOR1 (second series), hits give low values 0.718 | locus YKL048C, strain ELM1, hits give low values 0.884 | [6] 0.618 | locus YOL078W, strain AVO1, hits give low values 0.893 | locus YOL136C, strain PFK27, hits give low values 0.715 | [7] 0.637 | locus YPR106W, strain ISR1, hits give low values 0.915 | locus YPR111W, strain DBF20, hits give low values 0.875 | strain NNK1, hits give low values 0.921

CC(=O)OCC(=O)[C@@]1(O)[C@@H](C)CC2C3CCC4=CC(=O)C=C[C@]4(C)[C@@]3(F)[C@@H](O)C[C@@]21C (some centres undefined)
inactive: [1] 1.06 | [2] 1.05 | [3] 1.01 | [4] 1 | [5] 0.994 | [6] 0.991 | [7] 1.05 | [8] 1.06

CC1=C(C/C=C(\C)CCC[C@H](C)CCC[C@H](C)CCCC(C)C)C(=O)c2ccccc2C1=O
active: locus YDR137W, strain rgp1, hits give low values 0.772
inactive: locus YAL021C, strain ccr4, hits give low values 0.99 | locus YAL026C, strain drs2, hits give low values 0.99 | locus YAL030W, strain snc1, hits give low values 0.995 | locus YBL061C, strain skt5, hits give low values 0.997 | locus YBR009C, strain hhf1, hits give low values 0.977 | locus YBR023C, strain chs3, hits give low values 0.996 | locus YBR171W, strain sec66, hits give low values 0.993 | locus YBR231C, strain swc5, hits give low values 0.989 | locus YBR279W, strain paf1, hits give low values 0.994 | locus YCL011C, strain gbp2, hits give low values 0.977 | locus YCL016C, strain dcc1, hits give low values 0.985 | locus YCL061C, strain MRC1, hits give low values 0.987 | locus YCL069W, strain vba3, hits give low values 0.979 | locus YCR088W, strain abp1, hits give low values 1 | locus YDL005C, strain med2, hits give low values 0.965 | locus YDL040C, strain nat1, hits give low values 1 | locus YDR001C, strain nth1, hits give low values 0.993 | locus YDR069C, strain doa4, hits give low values 0.975 | locus YDR159W, strain sac3, hits give low values 0.981 | locus YDR195W, strain ref2 0.963 | locus YDR297W, strain sur2, hits give low values 0.993 | locus YDR334W, strain swr1, hits give low values 0.955 | locus YDR335W, strain msn5, hits give low values 0.99 | locus YDR392W, strain spt3, hits give low values 0.962 | locus YEL003W, strain gim4, hits give low values 0.977 | locus YEL037C, strain rad23, hits give low values 0.994 | locus YEL061C, strain CIN8 (second series), hits give low values 0.992 | locus YER015W, strain faa2, hits give low values 0.991 | locus YER016W, strain bim1, hits give low values 0.982 | locus YER111C, strain swi4, hits give low values 1 | locus YER155C, strain BEM2 (second series), hits give low values 0.993 | locus YFR010W, strain ubp6, hits give low values 0.974 | locus YGL167C, strain pmr1, hits give low values 0.989 | locus YGL173C, strain kem1, hits give low values 0.99 | locus YGL227W, strain vid30, hits give low values 0.997 | locus YGL240W, strain doc1, hits give low values 0.956 | locus YGL253W, strain hxk2, hits give low values 1 | locus YHR013C, strain ard1, hits give low values 0.975 | locus YHR027C, strain rpn1, hits give low values 0.984 | [1] 0.986 | [2] 0.992 | locus YHR142W, strain chs7, hits give low values 1 | locus YJL092W, strain hpr5, hits give low values 0.982 | locus YJL095W, strain BCK1 (second series), hits give low values 0.995 | [3] 0.998 | locus YJL115W, strain asf1, hits give low values 0.968 | locus YJL129C, strain trk1, hits give low values 0.984 | locus YJL154C, strain vps35, hits give low values 0.984 | locus YJL164C, strain tpk1, hits give low values 0.974 | locus YJL166W, strain qcr8, hits give low values 1 | locus YJL187C, strain SWE1, hits give low values 0.979 | [4] 0.943 | locus YKL160W, strain elf1, hits give low values 0.998 | locus YKR026C, strain gcn3, hits give low values 0.996 | locus YKR091W, strain srl3, hits give low values 0.985 | locus YLL001W, strain dnm1, hits give low values 0.992 | locus YLL026W, hits give low values 0.996 | locus YLL041C, strain sdh2, hits give low values 0.99 | locus YLR027C, strain aat2, hits give low values 0.992 | [5] 0.953 | locus YLR221C, strain rsa3, hits give low values 0.981 | locus YLR258W, strain gsy2, hits give low values 0.983 | locus YLR262C, strain YPT6 (second series), hits give low values 0.899 | locus YLR320W, strain mms22, hits give low values 0.992 | locus YLR342W, strain FKS1, hits give low values 0.999 | locus YLR357W, strain rsc2, hits give low values 1 | locus YLR370C, strain arc18, hits give low values 0.99 | locus YLR384C, strain iki3, hits give low values 0.988 | locus YML120C, strain ndi1, hits give low values 0.998 | locus YMR058W, strain fet3, hits give low values 0.973 | locus YMR125W, strain sto1, hits give low values 0.978 | locus YMR129W, hits give low values 0.985 | locus YMR205C, strain PFK2, hits give low values 0.981 | locus YMR231W, strain pep5, hits give low values 0.99 | locus YNL071W, strain lat1, hits give low values 0.972 | [6] 0.947 | locus YNL209W, strain ssb2, hits give low values 0.983 | locus YNL248C, strain rpa49, hits give low values 0.977 | locus YNL322C, strain KRE1 (second series), hits give low values 0.998 | locus YNR049C, strain mso1, hits give low values 1 | locus YOR001W, strain rrp6, hits give low values 1 | locus YOR070C, strain gyp1, hits give low values 0.988 | locus YOR080W, strain dia2, hits give low values 0.986 | locus YOR083W, strain WHI5, hits give low values 0.992 | locus YOR106W, strain vam3, hits give low values 0.964 | [7] 0.979 | locus YOR265W, strain rbl2, hits give low values 0.985 | locus YOR270C, strain vph1, hits give low values 0.871 | locus YOR290C, strain snf2, hits give low values 0.987 | locus YPL051W, strain arl3, hits give low values 0.988 | locus YPL078C, strain atp4, hits give low values 0.996 | locus YPL106C, strain sse1, hits give low values 0.871 | locus YPL240C, strain hsp82, hits give low values 0.97 | [8] 0.944
